For test [1], the target named is Sphingosine kinase 1 (Homo sapiens) (UniProt Q9NYA1). As to conditions: at 1 µM.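 Also: mean SPHK1 inhibition value reported from the GSK PKIS kinase panel screen.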
Test [2] deals with T1, Sphingosine kinase 2 (Homo sapiens) (UniProt Q9NRA0).
T1 sequence (whole entry): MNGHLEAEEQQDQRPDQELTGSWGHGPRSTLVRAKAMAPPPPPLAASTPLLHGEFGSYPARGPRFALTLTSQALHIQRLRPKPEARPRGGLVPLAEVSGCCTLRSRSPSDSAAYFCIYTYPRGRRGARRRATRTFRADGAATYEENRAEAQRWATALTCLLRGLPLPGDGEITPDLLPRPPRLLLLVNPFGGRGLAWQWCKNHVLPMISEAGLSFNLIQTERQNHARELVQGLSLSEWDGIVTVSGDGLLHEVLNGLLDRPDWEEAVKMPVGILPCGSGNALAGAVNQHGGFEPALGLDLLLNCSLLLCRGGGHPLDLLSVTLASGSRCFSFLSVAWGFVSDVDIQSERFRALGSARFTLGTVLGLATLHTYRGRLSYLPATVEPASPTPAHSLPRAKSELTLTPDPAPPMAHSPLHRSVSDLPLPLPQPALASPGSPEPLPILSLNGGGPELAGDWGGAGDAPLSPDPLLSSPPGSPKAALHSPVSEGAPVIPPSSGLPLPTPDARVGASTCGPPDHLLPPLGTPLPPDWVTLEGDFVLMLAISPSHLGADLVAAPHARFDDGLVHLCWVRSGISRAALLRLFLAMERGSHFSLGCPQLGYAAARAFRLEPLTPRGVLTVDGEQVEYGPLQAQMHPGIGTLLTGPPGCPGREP
As to conditions: at 0.1 µM.

The target in test [3] is T1, Sphingosine kinase 2 (Homo sapiens). Particulars: at 1 µM.
In test [4] the target is Casein kinase II subunit alpha (Homo sapiens) (UniProt P68400). Particulars: at 0.1 µM.
Test [5] shares this target. Particulars: at 1 µM.
The target in test [6] is T2, Inhibitor of nuclear factor kappa-B kinase subunit alpha (Homo sapiens) (UniProt O15111).
T2 sequence (whole entry): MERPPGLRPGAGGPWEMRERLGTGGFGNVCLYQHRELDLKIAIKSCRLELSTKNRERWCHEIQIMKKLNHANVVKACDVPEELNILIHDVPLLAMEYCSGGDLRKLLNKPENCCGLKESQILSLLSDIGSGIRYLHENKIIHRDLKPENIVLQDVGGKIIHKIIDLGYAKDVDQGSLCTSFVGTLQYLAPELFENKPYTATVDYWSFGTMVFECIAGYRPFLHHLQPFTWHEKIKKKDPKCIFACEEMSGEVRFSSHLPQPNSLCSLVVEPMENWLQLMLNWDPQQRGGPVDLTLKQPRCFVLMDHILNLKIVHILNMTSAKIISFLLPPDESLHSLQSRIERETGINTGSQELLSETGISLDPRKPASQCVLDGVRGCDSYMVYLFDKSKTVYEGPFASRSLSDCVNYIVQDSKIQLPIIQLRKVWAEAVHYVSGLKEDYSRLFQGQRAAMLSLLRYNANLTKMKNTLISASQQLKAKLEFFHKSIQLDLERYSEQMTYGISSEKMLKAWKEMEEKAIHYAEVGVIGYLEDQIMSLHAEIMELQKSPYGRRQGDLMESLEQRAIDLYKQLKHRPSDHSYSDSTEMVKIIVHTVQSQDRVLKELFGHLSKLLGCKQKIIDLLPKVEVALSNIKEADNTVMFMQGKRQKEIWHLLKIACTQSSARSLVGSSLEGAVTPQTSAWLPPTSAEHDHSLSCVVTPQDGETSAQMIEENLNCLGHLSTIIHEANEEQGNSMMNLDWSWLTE
As to conditions: at 0.1 µM.

The target in test [7] is T2, Inhibitor of nuclear factor kappa-B kinase subunit alpha (Homo sapiens). Particulars: at 1 µM.
In test [8] the target is T3, Inhibitor of nuclear factor kappa-B kinase subunit beta (Homo sapiens) (UniProt O14920).
T3 sequence (whole entry): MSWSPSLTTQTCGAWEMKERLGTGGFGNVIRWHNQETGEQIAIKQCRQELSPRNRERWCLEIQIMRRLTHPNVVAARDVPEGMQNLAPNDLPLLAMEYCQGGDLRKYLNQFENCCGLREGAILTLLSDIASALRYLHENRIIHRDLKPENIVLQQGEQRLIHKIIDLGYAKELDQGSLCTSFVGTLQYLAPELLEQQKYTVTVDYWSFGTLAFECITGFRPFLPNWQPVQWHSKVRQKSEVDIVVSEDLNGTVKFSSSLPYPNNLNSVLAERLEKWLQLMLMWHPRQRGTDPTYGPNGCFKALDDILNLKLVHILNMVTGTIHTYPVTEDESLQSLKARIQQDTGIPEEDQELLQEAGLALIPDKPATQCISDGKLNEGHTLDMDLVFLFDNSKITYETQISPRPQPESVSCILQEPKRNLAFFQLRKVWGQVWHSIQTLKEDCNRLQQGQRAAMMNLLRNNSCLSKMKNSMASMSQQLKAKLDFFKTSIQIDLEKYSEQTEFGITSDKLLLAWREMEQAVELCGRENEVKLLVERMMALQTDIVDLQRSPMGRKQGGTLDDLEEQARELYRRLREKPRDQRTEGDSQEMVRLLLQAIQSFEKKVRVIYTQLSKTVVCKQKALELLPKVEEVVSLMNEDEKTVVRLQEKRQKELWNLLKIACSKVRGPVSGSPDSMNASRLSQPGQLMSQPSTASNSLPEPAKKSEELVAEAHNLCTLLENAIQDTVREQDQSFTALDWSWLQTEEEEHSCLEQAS
Particulars: at 0.1 µM.

In test [9] the target is T3, Inhibitor of nuclear factor kappa-B kinase subunit beta (Homo sapiens). Particulars: at 1 µM.
Test [10] has as its target T4, Inhibitor of nuclear factor kappa-B kinase subunit epsilon (Homo sapiens) (UniProt Q14164).
T4 sequence (whole entry): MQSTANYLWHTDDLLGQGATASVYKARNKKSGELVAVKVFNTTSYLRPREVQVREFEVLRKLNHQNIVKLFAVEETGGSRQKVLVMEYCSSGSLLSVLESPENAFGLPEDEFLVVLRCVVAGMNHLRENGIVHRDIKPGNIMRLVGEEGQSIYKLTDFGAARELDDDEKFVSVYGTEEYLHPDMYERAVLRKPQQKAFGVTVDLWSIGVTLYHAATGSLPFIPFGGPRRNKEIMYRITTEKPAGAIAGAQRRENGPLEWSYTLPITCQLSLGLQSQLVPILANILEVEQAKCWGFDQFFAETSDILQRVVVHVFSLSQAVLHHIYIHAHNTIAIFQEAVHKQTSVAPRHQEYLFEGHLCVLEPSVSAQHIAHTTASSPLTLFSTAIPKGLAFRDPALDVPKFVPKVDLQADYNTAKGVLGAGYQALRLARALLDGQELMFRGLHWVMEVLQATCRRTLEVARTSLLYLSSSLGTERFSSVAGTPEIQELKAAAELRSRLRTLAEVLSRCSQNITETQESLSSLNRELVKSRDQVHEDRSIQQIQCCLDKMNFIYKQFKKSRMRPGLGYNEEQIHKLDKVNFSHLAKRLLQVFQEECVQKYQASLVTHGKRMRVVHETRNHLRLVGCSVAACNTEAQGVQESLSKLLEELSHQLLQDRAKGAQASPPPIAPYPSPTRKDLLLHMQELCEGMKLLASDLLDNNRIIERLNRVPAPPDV
As to conditions: at 0.1 µM.

The target in test [11] is T4, Inhibitor of nuclear factor kappa-B kinase subunit epsilon (Homo sapiens). Particulars: at 1 µM.
Test [12] has as its target T5, Serine/threonine-protein kinase Nek1 (Homo sapiens) (UniProt Q96PY6).
T5 sequence (whole entry): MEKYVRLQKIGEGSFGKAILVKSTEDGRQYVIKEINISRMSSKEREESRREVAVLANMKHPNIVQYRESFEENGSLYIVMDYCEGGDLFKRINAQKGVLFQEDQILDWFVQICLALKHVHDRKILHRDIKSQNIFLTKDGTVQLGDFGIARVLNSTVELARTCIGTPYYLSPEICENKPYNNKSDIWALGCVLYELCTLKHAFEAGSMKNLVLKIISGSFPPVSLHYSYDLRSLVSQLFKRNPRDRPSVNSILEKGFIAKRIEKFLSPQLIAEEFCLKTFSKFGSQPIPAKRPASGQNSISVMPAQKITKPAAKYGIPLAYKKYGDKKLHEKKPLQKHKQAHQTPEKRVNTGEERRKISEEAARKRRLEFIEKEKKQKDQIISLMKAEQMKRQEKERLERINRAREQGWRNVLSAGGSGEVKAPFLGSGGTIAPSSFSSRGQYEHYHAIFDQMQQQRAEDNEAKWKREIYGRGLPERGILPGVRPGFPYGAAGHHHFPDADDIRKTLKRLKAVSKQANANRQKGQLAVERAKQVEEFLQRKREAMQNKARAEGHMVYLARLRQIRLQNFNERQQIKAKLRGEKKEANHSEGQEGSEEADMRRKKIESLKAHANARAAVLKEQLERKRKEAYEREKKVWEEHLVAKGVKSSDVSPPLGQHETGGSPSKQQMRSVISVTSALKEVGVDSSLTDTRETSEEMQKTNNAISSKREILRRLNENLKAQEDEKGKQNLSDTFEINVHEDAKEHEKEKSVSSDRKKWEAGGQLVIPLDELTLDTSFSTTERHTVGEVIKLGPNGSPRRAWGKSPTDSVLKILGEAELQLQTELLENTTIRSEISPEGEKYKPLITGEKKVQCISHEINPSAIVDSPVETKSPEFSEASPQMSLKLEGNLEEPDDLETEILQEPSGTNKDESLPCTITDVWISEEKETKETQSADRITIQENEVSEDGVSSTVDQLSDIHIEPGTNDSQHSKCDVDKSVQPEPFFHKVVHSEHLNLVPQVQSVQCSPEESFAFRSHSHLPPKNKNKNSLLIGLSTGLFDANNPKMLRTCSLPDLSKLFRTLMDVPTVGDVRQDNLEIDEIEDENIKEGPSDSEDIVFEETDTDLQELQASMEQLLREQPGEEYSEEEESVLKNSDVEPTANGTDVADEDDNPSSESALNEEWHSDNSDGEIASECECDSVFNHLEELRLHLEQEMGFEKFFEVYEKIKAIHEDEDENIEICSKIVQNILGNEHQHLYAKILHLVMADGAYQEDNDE
As to conditions: at 0.1 µM.

Test [13] has as its target T5, Serine/threonine-protein kinase Nek1 (Homo sapiens). Particulars: at 1 µM.
Test [14] deals with T6, Serine/threonine-protein kinase Nek2 (Homo sapiens) (UniProt P51955).
T6 sequence (whole entry): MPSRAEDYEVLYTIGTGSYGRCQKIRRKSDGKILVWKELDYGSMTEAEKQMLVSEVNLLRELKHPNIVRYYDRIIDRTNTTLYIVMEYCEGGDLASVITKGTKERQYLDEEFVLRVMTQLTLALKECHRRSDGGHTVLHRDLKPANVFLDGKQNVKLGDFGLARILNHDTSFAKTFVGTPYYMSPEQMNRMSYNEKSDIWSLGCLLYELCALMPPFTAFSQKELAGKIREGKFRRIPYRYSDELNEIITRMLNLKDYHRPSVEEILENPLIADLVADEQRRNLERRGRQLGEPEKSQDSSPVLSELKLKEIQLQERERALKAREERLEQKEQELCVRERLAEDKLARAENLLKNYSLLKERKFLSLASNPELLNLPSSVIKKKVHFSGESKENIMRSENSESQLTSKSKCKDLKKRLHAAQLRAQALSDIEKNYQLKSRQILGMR
As to conditions: at 0.1 µM.

Test [15] addresses T6, Serine/threonine-protein kinase Nek2 (Homo sapiens). Particulars: at 1 µM.
Test [16] has as its target Serine/threonine-protein kinase Nek6 (Homo sapiens) (UniProt Q9HC98). Particulars: at 0.1 µM.
Test [17] shares this target. As to conditions: at 1 µM.
Test [18] concerns the target Serine/threonine-protein kinase Nek7 (Homo sapiens) (UniProt Q8TDX7). As to conditions: at 0.1 µM.
Test [19] has the same target. Particulars: at 1 µM.
Test [20] concerns the target T7, Serine/threonine-protein kinase Nek9 (Homo sapiens) (UniProt Q8TD19).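 Also: reported value is the mean percent inhibition of NEK9.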
T7 sequence (whole entry): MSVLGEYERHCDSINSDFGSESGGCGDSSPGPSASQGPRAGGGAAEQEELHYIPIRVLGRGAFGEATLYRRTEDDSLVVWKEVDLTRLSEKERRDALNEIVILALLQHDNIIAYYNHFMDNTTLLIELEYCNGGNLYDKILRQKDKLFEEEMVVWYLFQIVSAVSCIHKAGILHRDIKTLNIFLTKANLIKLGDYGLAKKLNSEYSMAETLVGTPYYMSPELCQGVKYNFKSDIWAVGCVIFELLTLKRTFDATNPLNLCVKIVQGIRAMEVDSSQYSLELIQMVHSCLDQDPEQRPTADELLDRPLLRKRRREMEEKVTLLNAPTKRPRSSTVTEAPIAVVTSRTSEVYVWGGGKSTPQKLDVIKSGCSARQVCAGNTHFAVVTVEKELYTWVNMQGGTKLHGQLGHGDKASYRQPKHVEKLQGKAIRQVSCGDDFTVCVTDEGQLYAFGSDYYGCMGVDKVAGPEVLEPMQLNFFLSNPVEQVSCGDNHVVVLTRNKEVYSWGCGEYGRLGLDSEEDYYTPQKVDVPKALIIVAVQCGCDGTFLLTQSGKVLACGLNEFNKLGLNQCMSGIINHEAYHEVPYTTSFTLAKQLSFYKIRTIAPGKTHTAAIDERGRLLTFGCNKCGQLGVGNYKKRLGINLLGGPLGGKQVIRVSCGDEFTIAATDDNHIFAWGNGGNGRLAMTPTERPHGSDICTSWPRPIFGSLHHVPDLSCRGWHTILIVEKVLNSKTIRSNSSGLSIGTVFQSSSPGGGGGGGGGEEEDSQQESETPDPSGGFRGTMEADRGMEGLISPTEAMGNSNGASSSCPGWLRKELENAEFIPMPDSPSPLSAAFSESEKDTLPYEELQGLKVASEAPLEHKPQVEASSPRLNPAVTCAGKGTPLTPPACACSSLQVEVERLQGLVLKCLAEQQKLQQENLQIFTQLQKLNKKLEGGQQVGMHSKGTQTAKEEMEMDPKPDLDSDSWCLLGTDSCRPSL
Particulars: at 0.1 µM.

Serine/threonine-protein kinase Nek6 (Homo sapiens), sequence (Q9HC98 whole entry): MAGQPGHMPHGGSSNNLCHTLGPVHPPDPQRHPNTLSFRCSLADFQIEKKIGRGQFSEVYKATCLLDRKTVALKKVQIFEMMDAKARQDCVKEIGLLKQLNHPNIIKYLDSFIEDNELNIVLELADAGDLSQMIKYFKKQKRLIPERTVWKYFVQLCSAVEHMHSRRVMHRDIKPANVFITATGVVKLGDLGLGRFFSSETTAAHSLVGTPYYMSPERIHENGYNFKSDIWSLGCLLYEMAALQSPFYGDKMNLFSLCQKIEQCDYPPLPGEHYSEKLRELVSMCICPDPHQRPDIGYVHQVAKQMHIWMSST
Casein kinase II subunit alpha (Homo sapiens), sequence (P68400 whole entry, looked up): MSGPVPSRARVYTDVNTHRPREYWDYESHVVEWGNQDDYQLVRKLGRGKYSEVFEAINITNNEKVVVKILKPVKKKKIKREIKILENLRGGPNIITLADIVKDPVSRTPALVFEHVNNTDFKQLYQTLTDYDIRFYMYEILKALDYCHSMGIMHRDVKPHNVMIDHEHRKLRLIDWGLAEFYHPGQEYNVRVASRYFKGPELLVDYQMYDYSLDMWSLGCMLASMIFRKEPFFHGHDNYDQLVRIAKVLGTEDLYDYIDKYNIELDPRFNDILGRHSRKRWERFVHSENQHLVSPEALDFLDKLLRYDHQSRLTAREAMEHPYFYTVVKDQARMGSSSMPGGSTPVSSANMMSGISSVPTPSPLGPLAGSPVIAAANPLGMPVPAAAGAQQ
Serine/threonine-protein kinase Nek7 (Homo sapiens), sequence (Q8TDX7 whole entry, looked up): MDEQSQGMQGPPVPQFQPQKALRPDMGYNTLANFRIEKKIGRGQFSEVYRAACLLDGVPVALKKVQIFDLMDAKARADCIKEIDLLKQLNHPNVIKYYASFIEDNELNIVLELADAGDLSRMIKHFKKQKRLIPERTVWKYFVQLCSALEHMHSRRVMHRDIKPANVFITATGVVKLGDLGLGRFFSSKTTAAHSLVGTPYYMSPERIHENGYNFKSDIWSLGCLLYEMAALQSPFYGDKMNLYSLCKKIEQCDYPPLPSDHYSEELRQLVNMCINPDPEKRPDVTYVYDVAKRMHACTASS
Sphingosine kinase 1 (Homo sapiens), sequence (Q9NYA1 whole entry): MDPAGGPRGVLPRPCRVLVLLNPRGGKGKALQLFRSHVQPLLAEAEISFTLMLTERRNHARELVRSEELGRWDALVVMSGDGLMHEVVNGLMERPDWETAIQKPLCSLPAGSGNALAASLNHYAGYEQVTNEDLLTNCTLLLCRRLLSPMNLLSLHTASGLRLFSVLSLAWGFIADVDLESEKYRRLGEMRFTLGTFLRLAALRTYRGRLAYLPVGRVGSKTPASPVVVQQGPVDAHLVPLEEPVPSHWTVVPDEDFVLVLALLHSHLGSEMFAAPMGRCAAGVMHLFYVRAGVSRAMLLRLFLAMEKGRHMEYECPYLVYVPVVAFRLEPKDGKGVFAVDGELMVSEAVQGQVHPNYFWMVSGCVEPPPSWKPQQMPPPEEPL

Regarding `COc1ccc2cc(-c3c(-c4ccncc4)nc(-c4ccc([S+](C)[O-])cc4C)n3C)ccc2c1` (stereo not given), the inhibition (usually the change of the read-out against control, counted positive when it falls) in test [1] was 5.11%; in test [2], 0.43%; in test [3], 0.76%; in test [4] it was 2.77%; in [5] it was 3.85%; in test [6] it was -4.94%. Moreover, the inhibition in test [7] was -5.55%; in [8], -0.05%; in test [9] it was -2.53%; in test [10] it was -2.45%; in [11], -2.02%; in test [12], 0.36%. Moreover, the inhibition was 0.54% in test [13]; -0.64% in [14]; -0.11% in test [15]; 0.58% in [16]; 1.1% in test [17]; 2.37% in test [18]. Further, the results for the inhibition in test [19] and in test [20] were 0.01% and 3.4%, respectively.

The values above are taken from ChEMBL document CHEMBL1961873, “Compounds: GSK PKIS; Assays: Nanosyn kinase panel” (2012).
